High-throughput results (PubChem BioAssay)
Sampled rows, rich in hits. Any-hit rate of the full collection: about 2%.
Yeast superoxide = yeast age-related superoxide inhibition as caloric restriction mimetic | S. cerevisiae aged cells, superoxide DHE fluorescence; stronger effect = lower value | superoxide response (% of plate mean), % at 10 µM | AID 2690 | 0.18% of 330,000 active;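 active = superoxide response under a set limit, about three screen SD below normal, cut at about 65% in these data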;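 also: yeast aged for seven days with compound at 30 °C before DHE staining; 100% = average MFI of all compound-treated wells on the plate with controls excluded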
SKKanGAS inh = blocks kanamycin growth of S. pyogenes SKKanGAS strain. BacTiter-Glo, 6 h. inhibition, % at 7.5 µM. 1.3% of 300,000 active;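 active = mean replicate score, as percent of positive control median, at least 50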;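 also: strain carries kanamycin resistance gene driven by streptokinase promoter and grows in 40 µg/ml kanamycin; loss of luminescence reflects streptokinase promoter inhibition or plain growth inhibition; 0% = median of DMSO wells and 100% = positive control at its reference dose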
Calb FLC = affects C. albicans growth with fluconazole | 0.57% of 300,000 active | AID 1979 | C. albicans CaCi-2 (fluconazole-resistant clinical isolate) + fluconazole, Alamar Blue growth, 48 h | growth inhibition, % (test concentration not listed);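 active = growth inhibition above about 58% in most replicates, limit read from the data, passing the limit was not always enough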;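 also: all wells also contain fluconazole at 8 µg/ml as a sub-toxic cotreatment; 0% = median of DMSO wells and 100% = median of geldanamycin control wells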
Platelet DG rel = modulates dense granule release in human platelets | human platelet-rich plasma, SFLLRN dense granule ATP release, luminescence | inhibition, %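 (compounds screened at 7.5 µM in platelet-rich plasma)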 | 0.22% of 300,000 active | AID 1663;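 active = mean replicate score, as percent of positive control, at or above 50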
PolyA inhibitor = blocks polyadenylation in yeast reporter cells | AID 1875 | activity score, % at 12 µM | S. cerevisiae SKY197-pL101 polyadenylation reporter, beta-gal luminescence; efflux-impaired pdr1/pdr3 knockout yeast; score 100 = 6 SD above DMSO | 0.02% of 300,000 active;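 active = lowest replicate activity score at least 50, where 100 means six control SD above control mean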;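 also: yeast exposed to compound for 9 h at 30 °C; higher score means more reporter readthrough which indicates perturbed polyadenylation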
* hit, by the source's call; ? = inconclusive; . = no result shown.

SMILES | Yeast superoxide | SKKanGAS inh | Calb FLC | Platelet DG rel | PolyA inhibitor
COc1ccc(Sc2ccc(-c3nc4cnccn4c3NC3CCCCC3)cc2OC)cc1 | 119 | . | . | . | .
COc1ccc(N2CCN(C(=O)Cc3csc(NC(=O)Nc4ccccc4OC)n3)CC2)cc1 | 91 | 66* | -10 | 23 | -8
CC(C)(C)C(=O)/C(=C\c1ccc([N+](=O)[O-])cc1)n1cncn1 | 88 | -7 | 107* | 20 | -70
Cc1ccc(-c2csc(-c3c[nH]c4ccccc34)n2)c(C)c1 | 92 | 92* | -21 | 3 | -8
O=C(Nc1ccc(N2CCOCC2)cc1)C1CC(=O)N(c2ccc(F)cc2)C1 (stereo unspecified) | 106 | 1 | -12 | 27 | 3
CC(=O)c1cc(C#N)c(N2CCCC2)nc1C | 114 | 4 | 93* | 4 | 2
O=C(COC(=O)/C=C/c1cn(-c2ccccc2)nc1-c1ccc2c(c1)OCCO2)NC1CCS(=O)(=O)C1 (stereo unspecified) | 110 | 9 | 21 | 52* | -9
C#CCOc1ccc(Cl)cc1/C=N/O | 98 | -2 | 14 | 2 | -11
O=C(CN1c2ccccc2Sc2ccccc21)NNC(=S)Nc1ccc(Cl)cc1 | 87 | 89* | -4 | -9 | -12
CCC(OC(=O)c1ccco1)C(=O)NC1CCCC1 (stereo unspecified) | 91 | -3 | 4 | -3 | 15
CCCCn1nc(C(=O)Nc2ccc(-n3cnnn3)cc2)c2ccccc2c1=O | 97 | . | . | . | .
COc1cccc(CN(C)C(=O)CSC(C)C(=O)Nc2cc(C)on2)c1OC (stereo unspecified) | 107 | -1 | 0 | -3 | -5
COc1ccc2c(c1)c(/C=C/c1cc[n+](C)cc1)cn2C | 99 | 6 | 81* | -2 | -13
COc1cc(Cl)cc(/C=C/c2ccc3cccc(O)c3n2)c1OC | 95 | 87* | -4 | 5 | 5
COC(=O)c1cc(S(=O)(=O)n2nc(C)c(Br)c2C)c(Cl)cc1Cl | 95 | 72* | 49 | 1 | 0
COc1ccc(-n2c(C)c(C(C)=O)c(C(C)=O)c2C)cc1 | 100 | 6 | ? | 3 | -23
CN(C)c1ccc(/C=N/NC(=O)c2cc(-c3ccc4c(c3)OCO4)n[nH]2)cc1 | 107 | 13 | 2 | 8 | 6
OC(c1cccc(OCc2ccccc2)c1)c1nnc(-c2ccccc2)o1 (stereo unspecified) | 86 | 17 | -7 | -9 | 13
COc1cc(NC(C(=O)Nc2cccc(C(C)=O)c2)c2ccccc2)cc(OC)c1OC (stereo unspecified) | 91 | 7 | 27 | -4 | 14
Cc1cc(C)cc(NC(=S)N(Cc2ccc(Cl)cc2)Cc2ccc(C(=O)O)cc2)c1 | 124 | -11 | 21 | -1 | -7
Cc1ccc2nc(-c3ccc(NS(=O)(=O)c4ccc(F)cc4)cc3)sc2c1 | 109 | 76* | 41 | 3 | -23
Cc1cccc(NC(=O)C2C(C(=O)O)C3C=CC2C32CC2)c1C (stereo unspecified) | 127 | -1 | -6 | -15 | -5
O=C1/C(=C/c2cccnc2)SC(=S)N1CCc1ccccc1 | 114 | -2 | 24 | -3 | -8
CN1Cc2cc(C(=O)c3cc(Cl)cc(CSc4ncccn4)c3O)cnc2NC1=O | 113 | 50* | -7 | 17 | -9
Cc1cc(C)c(OCC(=O)Nc2ccccc2N2CCOCC2)c(C)c1 | 104 | 4 | 2 | 5 | 1
SMILES | Yeast superoxide | SKKanGAS inh | Calb FLC | Platelet DG rel | PolyA inhibitor
Oc1c(Br)cc(Br)cc1CNc1cccc2cccnc12 | 101 | 89* | 81* | -5 | 2
Cc1cc(CN2CCN(CC(=O)Nc3cc(C(F)(F)F)ccc3-n3cncn3)CC2)no1 | 104 | . | . | . | .
COc1ccc(C)cc1Nc1nc(N)c2ccccc2n1 | 92 | -1 | 2 | 7 | 3
Cc1ccccc1CN1CCC(N2CCC(C(=O)NCC3CCCO3)CC2)CC1 (stereo unspecified) | 103 | 1 | 11 | 8 | -5
Cc1cc(/C=C2\SC(=O)NC2=O)c(C)n1-c1ccc(N2CCOCC2)cc1 | 95 | 100* | -2 | -8 | 9
Cc1noc(C)c1COc1ccc(C(=O)Nc2nnc(CC(C)C)s2)cc1 | 86 | . | . | . | .
O=C(Nc1ccc(OCc2ccccc2Cl)cc1)c1cccnc1 | 97 | -2 | 114* | 2 | -19
O=C(O)c1ccc(N/N=C/c2ccc(-c3cccc(Cl)c3)o2)cc1 | 87 | 70* | -9 | -3 | -4
O=Cc1ccc(OCC(=O)N2CCOCC2)cc1 | 107 | 3 | 39 | -1 | -1
COc1ccc(-c2cc(C(F)(F)F)nc(N3CCCCCC3)n2)cc1 | 104 | ? | -10 | -3 | 5
O=C(Nc1ccc(N2CCCC2)c(S(=O)(=O)Nc2cccc(C(F)(F)F)c2)c1)c1cccs1 | 100 | 52* | 1 | -10 | 21
O=C(c1ccncc1)N1CCN(c2ccc(F)cc2)CC1 | 95 | -1 | -4 | -1 | 7
CCCCCCCCCCOC(=O)Cn1c(COc2ccccc2)[n+](C)c2ccccc21 | 82 | 81* | 41 | 1 | 0
FC(F)(F)c1cnc(-c2cnc(-c3ccccn3)nc2)c(Cl)c1 | 108 | 56* | 31 | 4 | -1
O=c1c2ccccc2sn1-c1ccccc1 | 105 | 100* | -1 | -2 | -29
CCc1ccc(NC(=O)CN(CC(=O)Nc2ccc(CC)cc2)CC(C)O)cc1 (stereo unspecified) | 112 | 9 | 5 | -9 | 0
CCOc1ncccc1C(=O)OCC(=O)Nc1nnc(-c2ccccc2)o1 | 112 | 20 | 9 | 7 | 0
COc1ccc(N(CC(=O)NCc2ccccc2)S(=O)(=O)c2c(C)n[nH]c2C)cc1 | 109 | 0 | 4 | -3 | -4
CC(=O)N(NC(=O)c1ccc(C)cc1)C1CC(=O)N(c2ccccc2Cl)C1=O (stereo unspecified) | 92 | 0 | ? | 3 | -17
CCc1ccc2c(c1)C1(C(=O)N2)N2CCCC2C(C(=O)c2ccc3ccccc3c2)C12C(=O)Nc1ccccc12 (stereo unspecified) | 90 | 29 | 5 | 2 | -12
COc1cc(/C=C2\C(=N)N3N=C(S(=O)(=O)CC(C)C)SC3=NC2=O)ccc1OC(=O)c1ccco1 | 96 | 34 | 46 | -7 | -1
Cc1ccc(S(=O)(=O)Nc2nc(-c3ccccc3)cs2)cc1 | 110 | 22 | 24 | 3 | -1
O=C(N/N=C/c1cccc(OCC(=O)N2CCCC2)c1)C(=O)Nc1ccccc1F | 93 | -3 | 0 | 1 | 1
CCC(=O)NC(c1ccccc1OC)c1ccc2cccnc2c1O (stereo unspecified) | 70 | 23 | 103* | 1 | 6
CC(=O)OCC1=C(C(=O)O)N2C(=O)C(NC(=O)CCn3nc(C)c(Cl)c3C)C2SC1 (stereo unspecified) | 102 | 95* | -6 | -4 | 13
Cc1cc(C)cc(-n2c(C)cc(/C=C3\C(=N)N4N=C(CC(C)C)SC4=NC3=O)c2C)c1 | 97 | 69* | 47 | 3 | 10
COc1ccc(CNC2CCSc3ccccc32)cc1OC (stereo unspecified) | 87 | 0 | 3 | . | 11
CC(=O)Nc1nc2ccccc2n1CCN(C)C | 101 | 0 | -4 | -4 | -4
O=C(NC(=S)Nc1ccccc1O)c1ccc(Cl)cc1Cl | 97 | 6 | 111* | -13 | -49
